Holding throughout (settings): mRNA level, 48 h; actives raise or lower the signal
Read-out in experiment [1]: ABC Transporter (ABCC3), ABCC3 (gene 8714)
Description: LTEA_HepaRG_ABCC3: Life Technologies and Expression Analysis (LTEA) Assay for ABC Transporter (ABCC3) using HepaRG (AID 2283462). The gist of the method:
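HepaRG cells in serum-free induction medium were exposed for 48 h in duplicate to 8-point half-log concentrations topping at 100 uM in 0.5% DMSO. ABCC3 mRNA was measured by qRT-PCR normalized to ACTB, GAPDH and POLR2A, with bidirectional fitting versus DMSO.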

Read-out in experiment [2]: ABC Transporter (ABCB11), ABCB11 (gene 8647)
Description: LTEA_HepaRG_ABCB11: Life Technologies and Expression Analysis (LTEA) Assay for ABC Transporter (ABCB11) using HepaRG (AID 2283463). The gist of the method: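 ABCB11 transcript levels are read by Fluidigm TaqMan qRT-PCR after 48 h chemical treatment of human HepaRG cells. Concentrations span 100 uM downward in half-log steps with 0.5% DMSO; gain or loss is fitted against DMSO controls.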

Read-out in experiment [3]: Broad substrate specificity ATP-binding cassette transporter ABCG2 (Homo sapiens) (UniProt Q9UNQ0)
The experiment is described as follows: LTEA_HepaRG_ABCG2: Life Technologies and Expression Analysis (LTEA) Assay for ABC Transporter (ABCG2) using HepaRG (AID 2283465). The gist of the method:
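Read-out is ABCG2 mRNA induction or loss quantified by qRT-PCR after 48 h chemical treatment of human HepaRG cells, normalized to three housekeeping genes. Concentrations reached 100 uM top in half-log steps; fitting was bidirectional against 0.5% DMSO.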

Read-out in experiment [4]: ATP-citrate lyase (ACLY), ACLY (gene 47)
Description: LTEA_HepaRG_ACLY: Life Technologies and Expression Analysis (LTEA) Assay for ATP-citrate lyase (ACLY) using HepaRG (AID 2283466). The procedure, abridged: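 HepaRG, 48 h exposure, 8-pt half-log dilutions (top 100 uM), 0.5% DMSO. Readout: ACLY mRNA, TaqMan qRT-PCR, housekeeping-normalized (ACTB/GAPDH/POLR2A). Bidirectional curve fit vs DMSO.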

Read-out in experiment [5]: Peroxisomal acyl-coenzyme A oxidase 1 (ACOX1) gene, ACOX1 (gene 51)
Description: LTEA_HepaRG_ACOX1: Life Technologies and Expression Analysis (LTEA) Assay for Peroxisomal acyl-coenzyme A oxidase 1 (ACOX1) gene using HepaRG (AID 2283467). The procedure, abridged:
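Measured by qRT-PCR against three housekeeping genes: ACOX1 transcript change in human HepaRG cells after 48 h dosing. Concentrations ran up to 100 uM in half-log steps. Curves were fitted bidirectionally relative to 0.5% DMSO.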

Read-out in experiment [6]: Alkaline Phosphatase, Placental (ALPP) gene, ALPP (gene 250)
The experiment is described as follows: LTEA_HepaRG_ALPP: Life Technologies and Expression Analysis (LTEA) Assay for Alkaline Phosphatase, Placental (ALPP) gene using HepaRG (AID 2283468). The gist of the method:
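Differentiated human HepaRG cells were plated and cultured 48 h, then exposed in duplicate for 48 h in serum-free induction medium to eight half-log concentrations from 100 uM in 0.5% DMSO. ALPP mRNA was measured by TaqMan qRT-PCR, normalized to ACTB, GAPDH, POLR2A.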

Read-out in experiment [7]: Bcl-2 (BAD) gene, BAD (gene 572)
The experiment is described as follows: LTEA_HepaRG_BAD: Life Technologies and Expression Analysis (LTEA) Assay for Bcl-2 (BAD) gene using HepaRG (AID 2283469). The procedure, abridged:
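BAD transcript change, measured by qRT-PCR against three housekeeping genes and fitted in both directions relative to 0.5% DMSO, after 48 h chemical treatment of human HepaRG liver cells at concentrations up to 100 uM.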

Read-out in experiment [8]: Bcl-2 (BAX) gene, BAX (gene 581)
Description: LTEA_HepaRG_BAX: Life Technologies and Expression Analysis (LTEA) Assay for Bcl-2 (BAX) gene using HepaRG (AID 2283470). The procedure, abridged: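 Concentration-response endpoint fitted in both directions relative to 0.5% DMSO vehicle. Human HepaRG cultures receive test chemicals for 48 h at up to 100 uM; BAX mRNA is quantified by qRT-PCR against housekeeping genes.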

Read-out in experiment [9]: adenosine kinase (ADK) gene, ADK (gene 132)
The experiment is described as follows: LTEA_HepaRG_ADK: Life Technologies and Expression Analysis (LTEA) Assay for adenosine kinase (ADK) gene using HepaRG (AID 2283471). The gist of the method: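 Read-out is ADK transcript level measured by qRT-PCR and normalised to three housekeeping genes. Cells are human HepaRG, dosed for 48 h at up to 100 uM in 0.5% DMSO. Gain or loss of signal is fitted against DMSO controls.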

Read-out in experiment [10]: Alpha-fetoprotein (AFP) gene, AFP (gene 174)
Description: LTEA_HepaRG_AFP: Life Technologies and Expression Analysis (LTEA) Assay for Alpha-fetoprotein (AFP) gene using HepaRG (AID 2283472). The procedure, abridged:
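After a 48 h plating period, cells are moved to serum-free induction medium and dosed in duplicate (100 uM maximum, half-log dilutions, 0.5% DMSO) for another 48 h. Total RNA goes to TaqMan qRT-PCR; AFP signal is housekeeping-normalized.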

Read-out in another experiment: BCL2L11 (gene 10018)
Description: LTEA_HepaRG_BCL2L11: Life Technologies and Expression Analysis (LTEA) Assay for Bcl-2 (BCL2L11) gene using HepaRG (AID 2283473). The gist of the method:
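Differentiated human HepaRG cells in serum-free induction medium were exposed in duplicate for 48 h to eight concentrations (top 100 uM, half-log steps, 0.5% DMSO). BCL2L11 mRNA was quantified by TaqMan qRT-PCR, normalized to ACTB/GAPDH/POLR2A, bidirectional fit versus DMSO.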

Read-out in experiment [11]: Apolipoprotein A-V (APOA5) gene, APOA5 (gene 116519)
The experiment is described as follows: LTEA_HepaRG_APOA5: Life Technologies and Expression Analysis (LTEA) Assay for Apolipoprotein A-V (APOA5) gene using HepaRG (AID 2283474). The procedure, abridged: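 Differentiated human HepaRG cells were exposed in duplicate for 48 h to eight half-log concentrations from 100 uM in 0.5% DMSO. APOA5 mRNA was quantified by TaqMan qRT-PCR, normalized to ACTB, GAPDH and POLR2A, and fitted bidirectionally against DMSO.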

Read-out in experiment [12]: Apoptosis regulator Bcl-2 (Homo sapiens) (UniProt P10415)
The experiment is described as follows: LTEA_HepaRG_BCL2: Life Technologies and Expression Analysis (LTEA) Assay for Bcl-2 gene using HepaRG (AID 2283475). The gist of the method: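 Expression change of BCL2 mRNA in HepaRG after 48 h dosing, quantified by TaqMan qRT-PCR against three endogenous controls. Concentration-response used eight points up to 100 uM, vehicle 0.5% DMSO.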

Read-out in experiment [13]: Bcl-2 (BID) gene, BID (gene 637)
Description: LTEA_HepaRG_BID: Life Technologies and Expression Analysis (LTEA) Assay for Bcl-2 (BID) gene using HepaRG (AID 2283476). The gist of the method: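 Gain or loss of BID expression is fitted relative to 0.5% DMSO vehicle. Human HepaRG liver cells received a 48 h chemical exposure over an eight-point concentration range.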

Read-out in a further experiment: Caspase-3 (Homo sapiens) (UniProt P42574)
The experiment is described as follows: LTEA_HepaRG_CASP3: Life Technologies and Expression Analysis (LTEA) Assay for cysteine-aspartic acid protease (CASP3) using HepaRG (AID 2283477). The procedure, abridged:
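Differentiated human HepaRG cells in serum-free induction medium were exposed 48 h to 8-point half-log concentrations from 100 uM (0.5% DMSO vehicle). CASP3 mRNA was measured by qRT-PCR, normalised to ACTB, GAPDH and POLR2A, with bidirectional fitting against DMSO.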

Read-out in experiment [14]: Cytochrome P450 (CYP24A1), CYP24A1 (gene 1591)
Description: LTEA_HepaRG_CYP24A1: Life Technologies and Expression Analysis (LTEA) Assay for Cytochrome P450 (CYP24A1) using HepaRG (AID 2283478). The procedure, abridged:
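Differentiated HepaRG cells, pre-cultured 48 h, were exposed in duplicate for 48 h in serum-free induction medium to 8 half-log concentrations (top 100 uM, 0.5% DMSO). CYP24A1 mRNA was quantified by TaqMan qRT-PCR, normalized to ACTB/GAPDH/POLR2A, fitted bidirectionally versus DMSO.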

Read-out in experiment [15]: Cytochrome P450 (CYP1A2), CYP1A2 (gene 1544)
Description: LTEA_HepaRG_CYP1A2: Life Technologies and Expression Analysis (LTEA) Assay for Cytochrome P450 (CYP1A2) using HepaRG (AID 2283479). The procedure, abridged: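 Differentiated human HepaRG cells in serum-free induction medium were exposed in duplicate for 48 h to 8-point half-log concentrations up to 100 uM in 0.5% DMSO. CYP1A2 mRNA measured by qRT-PCR, normalized to ACTB, GAPDH, POLR2A; bidirectional fit vs DMSO.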

Read-out in experiment [16]: cysteine-aspartic acid protease (CASP8), CASP8 (gene 841)
The experiment is described as follows: LTEA_HepaRG_CASP8: Life Technologies and Expression Analysis (LTEA) Assay for cysteine-aspartic acid protease (CASP8) using HepaRG (AID 2283480). The gist of the method:
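HepaRG, 48 h exposure, duplicate wells; 8 conc, half-log from 100 uM, 0.5% DMSO. Serum-free induction medium. CASP8 mRNA by TaqMan qRT-PCR, norm. ACTB/GAPDH/POLR2A; gain/loss fitted vs DMSO.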

Read-out in experiment [17]: ABC Transporter (ABCC2), ABCC2 (gene 1244)
The experiment is described as follows: LTEA_HepaRG_ABCC2: Life Technologies and Expression Analysis (LTEA) Assay for ABC Transporter (ABCC2) using HepaRG (AID 2283464). The gist of the method:
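HepaRG cells were plated 48 h, switched to serum-free induction medium, then exposed in duplicate for 48 h to 8 concentrations (top 100 uM, half-log steps, 0.5% DMSO). ABCC2 mRNA was measured by qRT-PCR normalized to ACTB/GAPDH/POLR2A; bidirectional fitting versus DMSO.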

Structures are written as SMILES. Calls of active or inactive are those of the source. How the source made its calls: active means hit-call score of the fitted dose curve at least 0.9, where 1 is the maximum; inactive means score below 0.9.

Sequence of Broad substrate specificity ATP-binding cassette transporter ABCG2 (Homo sapiens) (Q9UNQ0 whole entry, looked up): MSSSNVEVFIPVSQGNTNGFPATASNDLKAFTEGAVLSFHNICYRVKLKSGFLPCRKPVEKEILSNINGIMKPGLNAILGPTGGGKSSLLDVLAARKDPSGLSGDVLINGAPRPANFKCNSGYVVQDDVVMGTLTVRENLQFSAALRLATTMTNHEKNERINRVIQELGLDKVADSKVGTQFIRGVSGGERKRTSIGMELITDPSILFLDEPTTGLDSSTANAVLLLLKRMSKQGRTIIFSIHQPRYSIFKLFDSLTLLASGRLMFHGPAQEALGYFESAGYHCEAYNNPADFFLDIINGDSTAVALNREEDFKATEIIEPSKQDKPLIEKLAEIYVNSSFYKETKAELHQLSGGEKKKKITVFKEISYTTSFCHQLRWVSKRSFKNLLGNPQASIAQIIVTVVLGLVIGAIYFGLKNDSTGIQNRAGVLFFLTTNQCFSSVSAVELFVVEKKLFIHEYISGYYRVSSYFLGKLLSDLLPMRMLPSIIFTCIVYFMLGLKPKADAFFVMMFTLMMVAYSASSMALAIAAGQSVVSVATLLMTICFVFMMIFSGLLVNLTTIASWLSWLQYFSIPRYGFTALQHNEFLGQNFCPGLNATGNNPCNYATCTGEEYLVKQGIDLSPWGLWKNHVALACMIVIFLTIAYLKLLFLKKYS
Sequence of Caspase-3 (Homo sapiens) (P42574 whole entry, looked up): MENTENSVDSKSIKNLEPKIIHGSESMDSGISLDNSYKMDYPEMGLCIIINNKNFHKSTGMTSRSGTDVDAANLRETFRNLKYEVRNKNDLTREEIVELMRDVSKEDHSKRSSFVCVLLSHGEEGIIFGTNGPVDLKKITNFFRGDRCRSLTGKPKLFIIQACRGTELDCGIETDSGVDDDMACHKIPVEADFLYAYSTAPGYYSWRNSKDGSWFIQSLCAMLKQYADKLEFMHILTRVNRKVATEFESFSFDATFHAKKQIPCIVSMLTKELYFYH
Sequence of Apoptosis regulator Bcl-2 (Homo sapiens) (P10415 whole entry, looked up): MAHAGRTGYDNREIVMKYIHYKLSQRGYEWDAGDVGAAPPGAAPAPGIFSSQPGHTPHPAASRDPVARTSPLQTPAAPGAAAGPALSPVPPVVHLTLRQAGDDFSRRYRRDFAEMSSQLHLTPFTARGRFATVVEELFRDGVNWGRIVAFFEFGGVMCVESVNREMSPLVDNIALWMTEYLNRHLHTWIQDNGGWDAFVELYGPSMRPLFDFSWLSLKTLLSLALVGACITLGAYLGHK

As for `CC[C@H](C)C(=O)O[C@H]1C[C@H](O)C=C2C=C[C@H](C)[C@H](CC[C@@H](O)C[C@@H](O)CC(=O)O)[C@H]21`, the call in experiment [1], in experiment [2], in experiment [3], in experiment [5], in [6] and in experiment [7] was inactive. The compound was classed as inactive (in [8]; in [9]; in [10]; in the experiment with BCL2L11 (gene 10018); in experiment [11]; in [12]). Besides, the compound was called inactive (in experiment [13]; with Caspase-3 (Homo sapiens); in experiment [14]; in [16]). Also, the half-maximal activity concentration (AC50) (in general, the concentration at which the activity in the assay is half-maximal) in experiment [4] is 9050 nM (active); in experiment [15] it was 3090 nM (active).

`CC(=O)c1ccccc1`: the call in experiment [1], in [2], in experiment [3], in [4], in [5] and in [6] was inactive. The result (in [8]; in [10]; in the experiment with BCL2L11 (gene 10018); in experiment [12]; in [13]; with Caspase-3 (Homo sapiens)) was inactive. Besides, the call in [14], in experiment [15] and in [16] was inactive.

For `CCOc1ccc2[nH]cc(C(=O)NCc3ccccc3)c(=O)c2n1`, the compound was called inactive in experiment [1], in [2], in experiment [3], in experiment [4], in experiment [5] and in experiment [6]. In addition, the compound was classed as inactive (in experiment [7]; in [8]; with BCL2L11 (gene 10018); in [13]; in the experiment with Caspase-3 (Homo sapiens); in experiment [14]). The compound was called inactive in [16]. The AC50 is 81300 nM (active) in [10], 662 nM (active) in [12] and 32000 nM (active) in experiment [15].

Take `CCCc1ccccc1`: the call in experiment [1], in experiment [2], in [3], in experiment [4], in experiment [5] and in experiment [6] was inactive. Also, the result (in experiment [7]; in [8]; in [9]; in [10]; in the experiment with BCL2L11 (gene 10018); in [12]) was inactive. Moreover, the result (in experiment [13]; in the experiment with Caspase-3 (Homo sapiens); in experiment [14]; in experiment [15]; in [16]) was inactive.

Take `CCN(CC)C(=S)SSC(=S)N(CC)CC`: the compound was called inactive in experiment [2], in [3], in experiment [4], in experiment [5], in experiment [6] and in experiment [7]. Besides, the compound was called inactive (in [8]; in [9]; in experiment [10]; with BCL2L11 (gene 10018); in [12]; in experiment [13]). Besides, the result (in the experiment with Caspase-3 (Homo sapiens); in experiment [14]; in experiment [16]) was inactive. In experiment [15], the AC50 was 75200 nM (active).

On to `COc1cc2c(c(OC)c1OC)-c1ccc(OC)c(=O)cc1[C@@H](NC(C)=O)CC2`, for which the AC50 is 196 nM (active) in experiment [1]; 63.4 nM (active) in [2]; 133 nM (active) in [17]; 98.9 nM (active) in experiment [5]; 221 nM (active) in [6]; 55.9 nM (active) in [8]. Besides, the figures for the AC50 (in [10]; with BCL2L11 (gene 10018)) were 148 nM (active) and 237 nM (active), respectively. Moreover, the outcome (in [3]; in experiment [4]; in [7]; in experiment [12]; in experiment [13]; with Caspase-3 (Homo sapiens)) was inactive. Besides, the result in experiment [14] and in [16] was inactive.

(Values after PubChem BioAssay (EPA / NIEHS).)
